Results reported in PubChem BioAssay AID624330 (Southern Research Specialized Biocontainment Screening …, 2012).
Hit rate of the full screen: of about 340,000 compounds, about 2,100 (0.62%) were called active.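 The calls were made as follows: active = first-screen hits whose inhibition reached a set limit at any dose in the follow-up dose series; inconclusive = inhibition above the set first-screen limit but never retested; inactive = the rest.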 Not all results are given here. Measured potencies and affinities stand elsewhere.

molecular target: Rac GTPase-activating protein 1 (Homo sapiens) (UniProt Q9H0H5); assay: MgcRacGAP GTPase-activating activity inhibitors, confirmation, biochemical, ADP Hunter fluorescence, primary and confirmatory (AID 624330); details: MgcRacGAP-stimulated Rac1 GTP hydrolysis, at 30 µM, hits give high values, GST-tagged Rac1 F28L mutant substrate;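 also: fluorescence reports GDP produced by GAP-driven GTP hydrolysis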
Sequence (Q9H0H5 whole entry, looked up): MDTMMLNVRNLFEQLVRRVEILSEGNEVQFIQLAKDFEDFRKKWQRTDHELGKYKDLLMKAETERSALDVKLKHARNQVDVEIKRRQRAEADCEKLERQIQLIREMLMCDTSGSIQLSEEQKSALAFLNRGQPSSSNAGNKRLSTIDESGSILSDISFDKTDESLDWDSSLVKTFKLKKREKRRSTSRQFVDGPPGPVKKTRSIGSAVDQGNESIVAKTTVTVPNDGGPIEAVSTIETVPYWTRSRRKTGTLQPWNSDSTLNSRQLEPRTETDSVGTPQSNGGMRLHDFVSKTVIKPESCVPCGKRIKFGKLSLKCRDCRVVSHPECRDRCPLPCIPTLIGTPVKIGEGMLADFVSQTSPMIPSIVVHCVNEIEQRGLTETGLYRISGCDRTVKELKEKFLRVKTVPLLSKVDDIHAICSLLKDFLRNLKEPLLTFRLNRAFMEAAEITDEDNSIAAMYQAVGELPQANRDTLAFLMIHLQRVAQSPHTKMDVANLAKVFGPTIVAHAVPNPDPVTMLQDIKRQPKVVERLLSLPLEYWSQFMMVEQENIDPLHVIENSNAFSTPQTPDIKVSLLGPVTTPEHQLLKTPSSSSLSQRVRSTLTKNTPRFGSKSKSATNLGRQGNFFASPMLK

inhibition, inactive:
O=c1c2cnn(-c3ccccc3)c2ncn1Cc1ccccc1F 7.32%
CC(=O)c1ccc(-c2nnc(CCC(=O)N3CCCC(C(=O)CC(C)C)C3)o2)s1 (stereo unspecified) 9.2%
CCn1c(SCC(=O)NCCOC)nc2sc3c(c2c1=O)CCCC3 6.34%
CC1CCCCC1NC(=O)CCn1c(=O)sc2ccccc21 (stereo unspecified) 12.2%
CN(CC(=O)Nc1ccc(N2CCOCC2)cc1)CC(=O)Nc1ccccc1C#N 6.72%
O=c1oc2cc(Br)ccc2n1Cc1ccccc1 13.7%
CCc1nnc(NC(=O)c2cccc(S(=O)(=O)N3CCCCC3)c2)s1 10.2%
COC(=O)Cc1c(O)ccn(CCc2ccc(OC)c(OC)c2)c1=O 5.94%
Cc1ccc(S(=O)(=O)N2C[C@@H](C)[C@]3(C2)[C@H](O)[C@H](OC(=O)NC2CCCC2)C[C@H]2C(=O)N(c4ccccc4)C(=O)[C@H]23)cc1 15.8%
CSc1nc2c(C)c(C)c(C)c(C)c2[nH]1 2.42%
CCOC(=O)N1CCN(C(=O)CC(C(=O)N2CCc3ccccc32)n2ccnc2)CC1 (stereo unspecified) 4.9%
O=C(COc1ccc2c3c(c(=O)oc2c1)CCCC3)NCCN1CCOCC1 1.04%
CCOC(=O)C1=C(O)/C(=C\c2cccc(OC)c2)N=C1C 7.59%
CCOC(=O)C1=C(O)/C(=C/c2cc(OC)c(OC)c(OC)c2)N=C1C 2.56%
CCOC(=O)C1=C(O)/C(=C\c2ccc(OC)c(OC)c2)N=C1C -1.28%
COC(=O)C1=C(O)/C(=C/c2ccc(OCC(=O)Nc3ccc(OC)cc3)cc2)N=C1C 6.48%
COC(=O)C1=C(O)/C(=C/c2cccc(OC)c2O)N=C1C 28.1%
COC(=O)C1=C(O)/C(=C\c2sccc2C)N=C1C 10.9%
CN1CCN(NC(=O)c2cc([N+](=O)[O-])cc([N+](=O)[O-])c2)CC1 -0.16%
CCC(C)NC(=O)CN(c1cc(C)cc(C)c1)S(=O)(=O)c1c(C)[nH]c(=O)[nH]c1=O (stereo unspecified) 9.01%
CCCC(=O)Nc1ccc2c(c1)nc(CCNC(=O)c1ccccc1)n2C 1.08%
Cc1nonc1CN(C)C(=O)c1cc(COc2ccc(F)cc2Cl)on1 1.26%
Cn1c(=O)c2c(nc(N3CCNCC3)n2Cc2cccc3ccccc23)n(C)c1=O 6.58%
Cc1cccc(C(=O)NCC(=O)NNC(=O)c2ccccc2O)c1 2.8%
Cc1ccc(NC(=O)c2cc(N3C(=O)CCC3=O)ccc2N2CCCCC2)cc1 5.7%
Oc1[nH]c2ccccc2c1C=Nc1ccccc1 11.5%
CCN(CC)c1ccc(N=Cc2ccc(N(CC)CC)cc2O)cc1 6.98%
COc1ccc(N=Cc2c(O)[nH]c3ccccc23)cc1 9.26%
CCN(CC)c1ccc(N=Cc2ccc([N+](=O)[O-])o2)cc1 25.9%
CC1(C)CC(=O)C=C(NCCN2CCN(C(=S)NC3CCCCC3)CC2)C1 -3.74%
CN(Cc1ccccc1)S(=O)(=O)c1ccc(Cl)nc1 11.5%
CCOC(=O)c1ccccc1NC(=O)COC(=O)CCNS(=O)(=O)c1cccs1 3.03%
COc1ccc(NC(=O)NNC(=O)C(C)Oc2ccc3ccccc3c2)cc1 (stereo unspecified) 3.58%
O=C(Nc1ccc(Nc2ccccc2)cc1)C(Cl)(Cl)Cl 12.3%
O=C(Nc1ccc(Nc2ccccc2)cc1)c1c(F)c(F)c(F)c(F)c1F -3.02%
S=C(NCCc1ccccc1)Nc1ccc(Nc2ccccc2)cc1 26.5%
Cc1ccc(Nc2ccccc2)cc1 6.69%
Cc1ccc(C)c(OCCC(=O)OCC(=O)Nc2cc(S(=O)(=O)N3CCCCC3)ccc2C)c1 0.95%
CC1CCN(C(=O)c2ccc(NS(=O)(=O)c3ccc4[nH]c(=O)[nH]c4c3)cc2)CC1 8.71%
CN(CC(=O)O/N=C(\N)c1ccc([N+](=O)[O-])cc1)S(=O)(=O)c1ccccc1 -3.85%
O=C(/C=C/C(Cl)(Cl)Cl)Nc1ccc(Cl)cc1 9.68%
CC1=NN(c2ccccc2)C(=O)C1C(=O)c1ccccc1 (stereo unspecified) 12.2%
CC1=NN(c2ccccc2)C(=O)C1C=Nc1ccccc1O (stereo unspecified) 14.8%
O=C(NC1(C(F)(F)F)C(=O)Nc2c1c(=O)[nH]c(=O)n2Cc1ccccc1)c1ccco1 (stereo unspecified) 6.82%
OCCCN1CCN(CCCOc2ccccc2-c2ccccc2)CC1 5.09%
OCCN1CCN(CCOc2ccccc2-c2ccccc2)CC1 -0.13%
CC1CN(CCOc2ccccc2-c2ccccc2)CC(C)O1 (stereo unspecified) 18%
c1ccc(-c2ccccc2OCCOCCN2CCNCC2)cc1 31.8%
CCOc1ccccc1OCCOCCN1CC(C)OC(C)C1 (stereo unspecified) 17.3%
c1ccc(-c2ccccc2OCCOCCN2CCCCC2)cc1 17.9%
c1ccc(-c2ccccc2OCCCN2CCOCC2)cc1 27.2%
CCN1CCN(CCOc2ccccc2-c2ccccc2)CC1 7.05%
Cc1ccc(C(=O)COC(=O)c2cnccn2)cc1 -2.3%
O=C(C1CCCN(S(=O)(=O)c2ccc(Cl)cc2)C1)N(Cc1cccs1)C1CC1 (stereo unspecified) 6.33%
CCn1c(SCC(=O)Nc2cc(C)on2)nnc1-c1ccc(OC)cc1 -3.69%
OC(CNCc1cccs1)c1ccccc1 (stereo unspecified) 8.64%
COc1cccc(CN2CCN(S(=O)(=O)c3ccc(Cl)s3)CC2)c1 -1.96%
CCOc1ccc(/C=N/n2cc(-c3ccccc3)[nH]c2=S)cc1 7.02%
CCOC(=O)C1(C(=O)OCC)NC(=O)CC1CC(C)C (stereo unspecified) 0.34%
COc1ccc(NC(=S)NCCc2ccc(F)cc2)c(OC)c1 5.59%
Fc1ccccc1OCCCCN1CCCCC1 24.8%
CC1CN(CN2C(=O)c3ccccc3C2=O)CC(C)O1 (stereo unspecified) -0.88%
Cc1ccccc1OCCCCCn1ccnc1 2.87%
C/C=C/c1ccc(OCCCCOc2ccc(OC)cc2)c(OC)c1 8.38%
C/C=C/c1ccc(OCCCCN2CCC(C)CC2)c(OC)c1 17.4%
CC1CN(C(=O)CCCN2C(=O)c3ccccc3C2=O)CC(C)O1 (stereo unspecified) -0.39%
Clc1ccccc1OCCCCn1ccnc1 -1.42%
Fc1ccccc1OCCCCCN1CCCC1 10.2%
CCn1c2ccccc2c2cc(NC(=O)COC(=O)c3cc(S(N)(=O)=O)c(Cl)cc3Cl)ccc21 11.3%
O=C(Nc1nnc(C2CC2)s1)C1Cc2ccccc2CN1C(=O)c1ccco1 (stereo unspecified) 6.66%
c1cn(CCCNc2ncnc3nc[nH]c23)cn1 8.22%
CCCNC(=O)CNC(=S)N(Cc1ccccc1F)C1CCCCC1 8.76%
CCCN(CC(=O)Nc1ccc(F)c(F)c1F)C(=O)Cn1c(=O)cnc2ccccc21 5.6%
O=C(OCC(=O)N1CCc2ccccc2C1)c1c(F)cccc1Cl 4.76%
O=C1CN(C(=O)COC(=O)c2ccc(N3CCCCCC3)c([N+](=O)[O-])c2)c2ccccc2N1 13.5%
COc1ccc(NC(=O)CN(C)C(=O)Cn2c(=O)oc3ccccc32)cc1 3.28%
COc1cc(/C=C2/CC/C(=C/c3ccc(O)c(OC)c3)C2=O)ccc1O 22%
CCOc1cc(/C=C2\CCCC(C(=O)C(F)(F)F)=C2O)ccc1O 25.9%
COc1ccc(/C=C2\CN(Cc3ccccc3)C/C(=C\c3ccc(OC)c(O)c3)C2=O)cc1O 7.6%
COc1cc(/C=C2/C(=O)CNC2=O)ccc1O 28.6%
CCN1C/C(=C/c2ccc(OC)c(O)c2)C(=O)/C(=C/c2ccc(OC)c(O)c2)C1 8.1%
COc1ccc(/C=C2\CC/C(=C\c3ccc(OC)c(OC)c3)C2=O)cc1OC 4.49%
CCOc1cc(/C=C2/C(=O)ON=C2C)ccc1O 21.6%
CCOc1cc(/C=C2\CCn3c2nc2cc(Cl)ccc2c3=O)ccc1O 15.1%
O=C(CSc1nnc(NC(=O)c2ccccc2F)s1)NC1CC1 2.69%
NNC(=O)c1ncoc1-c1ccc(Cl)cc1 5.93%
C=CCN1CC2CC3(COc4cc(C)cc(C)c4)C=CC2(O3)C1=O (stereo unspecified) 14.1%
Cc1ccc(C(=O)OCC(=O)Nc2ccc(F)c(Cl)c2)o1 5.92%
COc1ccc(CNC(=O)C[C@H]2C[C@H](C(=O)N3CCOCC3)[C@@]3(C)c4[nH]c5cc(-c6ccco6)ccc5c4CCN3C2=O)cc1OC 15.1%
O=C(C=Cc1ccccn1)c1ccccc1 3.53%
CCO[C@@H]1OC(C(=O)N2CCOCC2)=C[C@H](c2ccc(Br)cc2)[C@H]1CCCO 9.4%
CC(C)CCNC(=O)C(c1ccncc1)N(C(=O)Cn1nnc(-c2ccc(F)cc2)n1)c1ccccc1F (stereo unspecified) 2.28%
CSc1ccccc1NC(=O)CSc1n[nH]c(C)c1[N+](=O)[O-] 8.49%
Nc1nonc1-n1nnc(C(=O)N/N=C/c2ccc(OCc3ccccc3F)cc2)c1CN1CCCCC1 -2.32%
COc1cc(/C=C2/C(=O)N(C)C(=S)N2C)ccc1OCc1cccc(F)c1 8.12%
CN1C(=O)/C(=C/c2ccc(O)c([N+](=O)[O-])c2)N(C)C1=S 12.6%
